Values without a mark were called inactive. Inconclusive results are not listed. Active and inactive are the calls of the source. The call rests on the fitted dose curve; in most records, active means well fitted curve in the direction sought with a large enough effect; inconclusive means small, poorly fitted or top-dose-only effect, or another doubt; inactive means no such curve, though single readings can be large; an effect the other way counts as inactive or inconclusive.
The molecules below were run against Cytochrome P450 3A4 (Homo sapiens) (UniProt P08684) (assay: qHTS Assay for Activators of Cytochrome P450 3A4 (AID 885; further: nearly all actives have a fitted effect of over 65% in size)). Conditions: recombinant CYP3A4, Luciferin-PPXE luminescence, 60 min; series mostly up to 57.1 µM; activity change, positive = activation: at the top concentration.
Cytochrome P450 3A4 (Homo sapiens), sequence (P08684 whole entry, looked up): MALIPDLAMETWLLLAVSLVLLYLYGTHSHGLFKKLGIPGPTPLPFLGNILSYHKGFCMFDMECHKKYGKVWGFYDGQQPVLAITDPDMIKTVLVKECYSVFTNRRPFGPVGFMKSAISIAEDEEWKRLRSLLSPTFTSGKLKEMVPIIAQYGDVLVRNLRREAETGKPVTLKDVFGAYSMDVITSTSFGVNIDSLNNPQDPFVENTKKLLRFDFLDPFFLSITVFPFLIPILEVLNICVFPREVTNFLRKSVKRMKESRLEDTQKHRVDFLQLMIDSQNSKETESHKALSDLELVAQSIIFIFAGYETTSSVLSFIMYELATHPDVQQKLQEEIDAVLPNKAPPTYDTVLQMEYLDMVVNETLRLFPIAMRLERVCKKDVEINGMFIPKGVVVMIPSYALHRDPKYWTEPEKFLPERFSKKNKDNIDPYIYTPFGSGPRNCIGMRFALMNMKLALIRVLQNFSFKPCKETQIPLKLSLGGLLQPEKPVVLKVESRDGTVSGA
Method in brief: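 CYP3A4 activity: Luciferin-PPXE O-dealkylation, 25uM substrate, 200mM KPO4, RT throughout. Read-out is luciferase luminescence; higher values reflect activation.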

SMILES	activity change, positive = activation
Cc1cnc(CNc2cc(-c3cccnc3)ncn2)cn1	-53.6%
COc1ccccc1CNc1cc(-c2ccccc2Cl)ncn1	-41.5%
O=c1c(-c2cccc(Cl)c2)nc2cncnc2n1-c1ccccc1	-59.3%
CN(Cc1ccco1)c1ncncc1-c1ccccc1C(F)(F)F	-95.8%
COc1ccc2[nH]cc(CCNc3ccnc(-c4c(C)noc4C)n3)c2c1	-79.8%
COc1cccc(Cn2c(=O)c(-c3cccs3)nc3cnc(OC)nc32)c1	-118%
COCCNc1ncnc2ccc(-c3c(C)noc3C)cc12	-55%
CN(Cc1ccco1)c1nc(-c2ccoc2)nc2ccccc12	-74.8%
COc1cccc(Cn2c(=O)c(-c3cccs3)nc3cnc(N4CCNCC4)nc32)c1	-70.9%
COc1cccc(Nc2ncc3nc(CCc4ccccc4)c(=O)n(Cc4cccs4)c3n2)c1	-44.8%
Cc1ccccc1-c1ccc2ncnc(NCc3cccnc3)c2c1	-79.1%
Cc1cnc(CNc2ncncc2-c2ccc(N(C)C)cc2)cn1	-84.1%
COc1ccc(CNc2nc(-c3cccc(C#N)c3)nc3ccccc23)c(OC)c1	-91.2%
CCNc1ncc2nc(CCc3ccccc3)c(=O)n(Cc3ccc(F)cc3)c2n1	-66.5%
CS(=O)(=O)Nc1cccc(-c2ccc3ncnc(N4CCOCC4)c3c2)c1	-107%
COc1ccccc1CNc1ccnc(-c2c(C)noc2C)n1	-101%
CNc1nc(-c2cccc(C#N)c2)nc2ccccc12	-87.2%
COc1cccc(-c2nc(NCCNC(C)=O)c3ccccc3n2)c1	-95.8%
COc1ccccc1CNc1ccnc(-c2ccccc2OC)n1	-80.6%
COc1ccccc1CNc1ncnc2ccc(-c3ccc4c(c3)OCO4)cc12	-62.3%
N#CCCn1c(=O)c(-c2ccc(F)cc2)nc2cnc(N3CCNCC3)nc21	-58.8%
COc1cccc(-c2nccc(NCc3ccccc3OC)n2)c1	-74.4%
COc1cccc(Nc2ncc3nc(-c4ccc(Cl)cc4)c(=O)n(C[C@H]4CCCO4)c3n2)c1	-42.5%

Each molecule was assayed against Cytochrome P450 2D6 (Homo sapiens) (UniProt P10635) (assay: qHTS Assay for Inhibitors and Substrates of Cytochrome P450 2D6 (AID 891; further: nearly all actives have a fitted effect of over 60% in size; further: potency means the concentration at half of the fitted maximal effect;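 on activity change, negative = inhibition: luciferin methyl ether substrate demethylated by CYP2D6 with NADPH regeneration; on the % scale 0 is the no-effect control and ±100 the full control effect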)). Conditions: recombinant CYP2D6, luciferin-ME EGE luminescence; series mostly up to 57.1 µM; activity change, negative = inhibition: at the top concentration.
Cytochrome P450 2D6 (Homo sapiens), sequence (P10635 whole entry, looked up): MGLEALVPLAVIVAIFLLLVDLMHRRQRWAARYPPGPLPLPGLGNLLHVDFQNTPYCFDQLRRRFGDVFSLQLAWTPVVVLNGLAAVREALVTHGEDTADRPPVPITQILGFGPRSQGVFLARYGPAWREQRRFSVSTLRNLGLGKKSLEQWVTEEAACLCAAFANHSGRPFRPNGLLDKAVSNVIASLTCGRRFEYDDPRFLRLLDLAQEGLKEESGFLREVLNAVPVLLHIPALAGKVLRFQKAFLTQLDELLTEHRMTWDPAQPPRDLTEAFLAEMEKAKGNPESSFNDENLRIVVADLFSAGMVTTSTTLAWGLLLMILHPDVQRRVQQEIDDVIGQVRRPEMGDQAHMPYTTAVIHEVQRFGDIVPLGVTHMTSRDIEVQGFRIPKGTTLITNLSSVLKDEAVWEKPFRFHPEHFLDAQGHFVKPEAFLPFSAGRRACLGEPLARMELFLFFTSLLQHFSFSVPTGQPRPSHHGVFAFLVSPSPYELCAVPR
Method in brief: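 Luminescent read-out of luciferin formed by 5 nM human CYP2D6 demethylating 30 uM Luciferin-ME EGE (Km level) over 60 min at room temperature after NADPH regeneration addition. Data normalized to full inhibition by 1.43 uM quinidine.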

SMILES	activity change, negative = inhibition	Potency
O=c1c(-c2ccc(Cl)cc2)nc2cnc(N3CCOCC3)nc2n1Cc1ccc(F)cc1	3.08%	–
Cc1ccccc1-c1ccc2ncnc(NCc3cccnc3)c2c1	–	2000 nM (active)
COc1cccc(-c2nc(NCCNC(C)=O)c3ccccc3n2)c1	–	3980 nM (active)
COc1ccccc1CNc1ccnc(-c2ccccc2OC)n1	–	1580 nM (active)
COc1cccc(-c2nccc(NCc3ccccc3OC)n2)c1	–	398 nM (active)
